# According to PubChem BioAssay AID1347416 (National Center for Advancing Translational Sciences (NCATS), 2020):
# The campaign covered roughly 4,100 compounds. About 1,600 (39%) were called active. Not shown: some 25% with an inconclusive outcome. The call rests on the fitted dose curve; in most records, active means well fitted inhibition curve with a large enough effect; inconclusive means small, poorly fitted or top-dose-only effect; inactive means no such curve, though single readings can be large or run the other way. The list shows a part of the results. Where a call stands in place of a potency, no number is given.
# Assay: qHTS Validation assay for Inhibitors of Plasmodium falciparum Dd2 growth in vitro; further: nearly all actives have a fitted effect of over 70% in size
# Conditions: P. falciparum Dd2 in RBCs, SYBR Green growth, 72 h; series mostly up to 28.7 µM
# Procedure, shortened: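 P. falciparum Dd2-infected red blood cells (2.5% hematocrit, 0.3% parasitemia) grown 72 h at 37 °C under 5% O2 with compounds in a titration, 29 uM to 0.5 nM final. Growth read as SYBR Green-1 fluorescence after ~16 h lysis; artesunate 300 nM as positive control.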
# Potency means the concentration at half of the fitted maximal effect.
row,Structure (SMILES),Potency
1,CCOc1ccc2c(c1)OC(c1ccc(C)cc1)(C(F)(F)F)NC2=O (stereo not drawn),2.66 µM (active)
2,CCCCC(O)(c1ccc(CC)cc1)C(CN1CCOCC1)c1ccccc1 (stereo not drawn),4.73 µM (active)
3,Cc1ccc([S+](=O)([O-])N2CCC3(CCN(Cc4cccs4)c4ccccc4O3)CC2)cc1,18.8 µM (active)
4,CCOc1ccccc1C1c2[nH]c3ccccc3c2C[C@H]2C(=O)N(C3CCN(Cc4ccccc4)CC3)CC(=O)N12 (stereo partly drawn),2.37 µM (active)
5,O=C1NC(=NC2CCCC2)C2(CCN(Cc3ccsc3)C2)N1c1cccnc1 (stereo not drawn),inactive
6,O=C(c1ccsc1)N1CCCCCC1c1nc(-c2cccnc2)no1 (stereo not drawn),inactive
7,Cc1cn2nc(C(=O)Nc3ccc(N(C)C)cc3)cc2c(N(C)Cc2ccccc2)n1,15 µM (active)
8,O=C(NCc1ccncc1)[C@@H]1C[C@@H](c2ccc(F)cc2)N(Cc2ccccc2)C1,inactive
9,Cc1noc(C2CC3(CCN(C(=O)c4cccn4C)CC3)CN2C)n1 (stereo not drawn),inactive
10,NS(=O)(=O)c1ccc(NC(=O)CN2C(=O)COc3ccc(Cl)cc32)cc1,inactive
11,O=C(c1ccc2[nH]ncc2c1)N1CCOCC12CCN(CCCc1ccccc1)CC2,inactive
12,CN(C)CCNC(=O)c1nc2nc(-c3ccccc3)c(-c3cccc(F)c3)cc2n1C,19.3 µM (active)
13,CCOC(=O)c1c(C)[nH]c(C)c1S(=O)(=O)N1CCN(c2cccc(C(F)(F)F)c2)CC1,inactive
14,COc1ccc(NS(=O)(=O)c2cc(NC(=O)/C=C/c3cc(OC)c(OC)c(OC)c3)ccc2N2CCCCC2)cc1,6.68 µM (active)
15,O=c1c2ccccc2nc(/C=C/c2cc(Br)ccc2O)n1CCCO,9.44 µM (active)
16,CCSc1nc2sc3c(c2c(=O)n1-c1ccccc1)CCN(C)C3,6.68 µM (active)
17,O=C(NCCN1CCCCC1)c1ccc(-c2nnc3ccc(NC(=O)C4CCC4)cn23)cc1,13.3 µM (active)
18,COc1ccc(CN2CCC(CO)(CCCc3ccccc3)CC2)c(Cl)c1OC,8.41 µM (active)
19,CCCCCC(O)(c1ccc(OC)cc1)C(CN1CCOCC1)c1ccccc1 (stereo not drawn),2.11 µM (active)
20,CN(CCn1cc(-c2nccn2C)nn1)S(C)(=O)=O,inactive
21,CCOC(=O)c1cnc(-n2nc(C)cc2C)nc1NC1CCCC1,8.41 µM (active)
22,COc1cc(CN2Cc3ccccc3C2)ccc1OCC(O)CN1CCOCC1 (stereo not drawn),inactive
23,Cc1ccc2oc(-c3cccc(NC(=O)c4cccc5c(Cl)cccc45)c3)nc2c1,inactive
24,Cc1cn2nc(C(=O)NCc3ccccc3Cl)cc2c(=O)[nH]1,inactive

row,Structure (SMILES),Potency
1,N=c1c2c(n(Cc3ccc(F)cc3)c3c1CCC3)CCCC2,2.99 µM (active)
2,CC(C)c1ccc(N2CC(C(=O)NCc3cncn3C3CC3)CC2=O)cc1 (stereo not drawn),inactive
3,CC(C)Oc1ccc2c(c1)OC(c1ccccc1)(C(F)(F)F)NC2=O (stereo not drawn),2.66 µM (active)
4,COC(=O)CC1Oc2ccc(Cl)cc2-n2cc(-c3ccc(F)cc3)nc21 (stereo not drawn),4.22 µM (active)
5,COC(=O)c1cccc(NC(=S)N[C@H]2CO[C@H]3[C@@H]2OC[C@H]3OC(=O)Nc2ccccc2)c1,inactive
6,CCn1cc(C(=O)N2CCN(c3cccc(C)c3)C(C)C2)c(=O)c2cc(S(=O)(=O)N3CCOCC3)ccc21 (stereo not drawn),inactive
7,O=C(N[C@H](c1ccccn1)C1CC(O)C1)c1cc(=O)n(-c2ccccc2)[nH]1 (stereo partly drawn),9.44 µM (active)
8,CN(c1ccccc1)c1cc(=O)c2ccnc(-c3ccncc3)c2o1,inactive
9,CCC1=Nc2cc(C(=O)NCc3ccco3)ccc2Sc2ccc(C)cc21,8.41 µM (active)
10,Cc1ccc(C(=O)N2CCCN(c3cc(-c4ccc(Br)cc4)[nH]n3)CC2)cn1,inactive
11,COC(=O)c1nn(-c2ccc3c(c2)CCN3C(C)=O)cc1O,inactive
12,Cc1ccc(N(C)C2=NC(=O)CS2)cc1Cl,9.44 µM (active)
13,CCOc1ccccc1C(=O)N1CC(=O)Nc2ccc(Cl)cc2C1c1ccccc1 (stereo not drawn),9.44 µM (active)
14,NC(=O)C1CCN(CC(=O)Nc2cccc(C(=O)Nc3cccc(C(F)(F)F)c3)c2)CC1,6.68 µM (active)
15,CCCS(=O)(=O)c1nc(S(=O)(=O)c2ccc(C)cc2)c(NCCCOC(C)C)s1,2.11 µM (active)
16,CCOC(=O)c1c(NC(=O)CSc2nc3ccccc3c(=O)n2-c2ccccc2)sc(C(C)=O)c1C,13.3 µM (active)
17,O=C(c1cc2c(s1)CCCC2)N1CCc2c(nc3cc[nH]n3c2=O)C1,inactive
18,Cc1cc(Cl)ccc1NC(=O)N1C[C@H](c2nc(-c3cccnc3)no2)[C@@H](C)C1,inactive
19,CCN(CC)CCN1C(=O)c2ccccc2NC1c1ccc(Br)cc1 (stereo not drawn),1.5 µM (active)
20,CN(C)c1cc(=O)c2ccnc(-c3ccccc3F)c2o1,inactive
21,COc1ccc(-c2noc(-c3cccn3CC(=O)Nc3cccc(Cl)c3C)n2)cc1F,inactive
22,O=C(c1ccccc1F)N1CCCC2(C1)C(=NC1CCCC1)NC(=O)N2c1cc(F)cc(F)c1 (stereo not drawn),inactive
23,COc1nc(N(C)S(=O)(=O)c2ccc(C)cc2)nc(C)c1Br,inactive
24,O=C(C1CCCCC1)N1CCN(C2CCN(Cc3cccnc3)C2=O)CC1 (stereo not drawn),inactive

row,Structure (SMILES),Potency
1,O=C(NCc1ccco1)c1ccc2c(c1)N(Cc1c(F)cccc1Cl)C(=O)c1ccccc1S2,13.3 µM (active)
2,Cc1ccc(C)c(-n2c(-c3ccc(Br)cc3)csc2=NC(=O)c2ccccc2F)c1,4.73 µM (active)
3,CCc1ccc(NC(=O)C(=O)NCC(c2ccc3c(c2)OCO3)N2CCOCC2)cc1 (stereo not drawn),inactive
4,COc1ccc(-c2noc(-c3cccn3CC(=O)NC(C)C)n2)cc1F,inactive
5,Cc1ccsc1C(=O)N1CC(Oc2ccc(-c3nc(-c4ccccc4)no3)cc2)C1,inactive
6,Cc1cc2c(c3oc(=O)c4ccccc4c13)CN(Cc1ccc(F)cc1)CO2,2.66 µM (active)
7,CCOC(=O)c1c(C)oc2nc(C)nc(Nc3ccc(CC)cc3)c12,7.5 µM (active)
8,CCN(CC)CCNC(=O)c1ccc(NC(=O)c2cc(-c3ccncc3)nc3ccccc23)cc1,inactive
9,Cc1nnc2c(N3CCN(c4ccccc4)CC3)nc3ccc(C(=O)c4ccccc4)cc3n12,0.842 µM (active)
10,CCOC(=O)c1ccccc1NC(=O)C(C)Oc1ccccc1 (stereo not drawn),10.6 µM (active)
11,COc1ccc(CNc2ncnc3c2cnn3-c2ccc(C)c(C)c2)cc1,inactive
12,COc1ccccc1Cc1nc2ccccc2nc1SCC(=O)NCc1ccccc1Cl,2.11 µM (active)
13,COCCCNC(=O)c1ccc2c(c1)CC(=O)N2Cc1ccccc1,inactive
14,O=C(CCS(=O)(=O)c1cc(Br)cc2c1N(C(=O)C1CC1)CC2)N1CCN(c2cccc(Cl)c2)CC1,13.3 µM (active)
15,Cc1nc2cc(N3CCCC(C(=O)NCCN4CCCCCC4)C3)cnc2nc1C (stereo not drawn),inactive
16,CCOc1ccc(-c2cn3c(n2)sc2cc(C(=O)NCCCc4ccccc4)ccc23)cc1,inactive
17,Cc1ccc(CN2CCNC(=O)C2CC(=O)N(CC(C)C)CC(C)C)cc1 (stereo not drawn),inactive
18,Cc1ccc(C)c(-c2cc3c(=O)n(CCNC(=O)c4cccc(F)c4)ccn3n2)c1,inactive
19,NNC(=O)CN1C(=O)Nc2ccc(Cl)cc2C1c1ccccc1 (stereo not drawn),inactive
20,COc1ccccc1NC(=O)N1CCOc2ccc(CN3CCc4ccccc4C3)cc2C1,2.37 µM (active)
21,Nc1ccc2oc(-c3ccc4nc[nH]c4c3)nc2c1,13.3 µM (active)
22,CNC(=O)[C@@H]1CN(Cc2cc(C(F)(F)F)ccc2Cl)C[C@H]1CO,inactive
23,CC1=C[C@@H](CNC(C)C)[C@H](C(C)C)C[C@H]1Cc1nnc(-c2ccc(C)cc2)o1,13.7 µM (active)
24,CNC(=O)c1cc(-c2ccncc2)cc2c1OCCN2Cc1cccnc1,inactive

row,Structure (SMILES),Potency
1,Cc1ccc(CN2CCc3nc(C(=O)Nc4cccnc4)oc3CC2)o1,inactive
2,COc1cc(OC)cc(C(=O)Oc2c(CN3CCOCC3)cc(Cl)c3cccnc23)c1,inactive
3,COc1ccc(Br)cc1C1C(C(=O)Nc2ccc(C)cc2C)=C(C)Nc2ncnn21 (stereo not drawn),inactive
4,COC1CCOC2(CCN(C(=O)CCn3nc(C)cc3C)CC2)C1 (stereo not drawn),inactive
5,CCOC(=O)c1cccc(NC(=O)Cn2ncc3c4ccccc4n(Cc4ccccc4)c3c2=O)c1,inactive
6,Cc1noc(-c2cccc(OC3CN(S(=O)(=O)c4cn(C)cn4)C3)c2)n1,inactive
7,CCCN(CC1CC1)C(=O)[C@@H]1COCC(=O)N1Cc1ccccc1,inactive
8,CCC(=O)N1CCN(c2nc3c(s2)CC(C(=O)NCc2ccc(C)o2)CC3)CC1 (stereo not drawn),inactive
9,O=c1cc(-c2cccnc2)oc2c(-c3ccccc3Oc3ccccc3)nccc12,17.2 µM (active)
10,O[C@H]1[C@H](NCC2CCCCC2)[C@H]2CO[C@H](O2)[C@@H]1N1CCC(Cc2ccccc2)CC1,1.37 µM (active)
11,CCOc1ccc(-c2cc3c(=O)n(CCNC(=O)c4ccccc4)ccn3n2)cc1,inactive
12,CCC(C(=O)Nc1nc(C)c(C)s1)c1ccccc1 (stereo not drawn),inactive
13,CCOc1ccc(NC(=O)CN2C(=O)NC(C)(c3ccc(OC(F)F)cc3)C2=O)cc1 (stereo not drawn),9.44 µM (active)
14,COc1ccc(-c2cc(C(=O)O)n(Cc3ccccc3)n2)cc1,inactive
15,CC1(CCCCc2ccccc2)COc2ccc(C(=O)NC3CCC(O)CC3)cc2N1 (stereo not drawn),inactive
16,CCOc1ccc(/C=C/C(=O)Nc2ccc3nc(N(CC)CC)cc(C)c3c2)cc1OC,1.88 µM (active)
17,O=C(NC(c1ccccc1)c1cc(Cl)c2cccnc2c1O)c1cccnc1 (stereo not drawn),7.5 µM (active)
18,CC(C)c1nc2c(c(-c3ccc(O)cc3)n1)CN(Cc1cccc(F)c1)CC2,9.44 µM (active)
19,CC1Cn2c(nnc2-c2cc3ccccc3cc2O)S1 (stereo not drawn),4.73 µM (active)
20,O=C(c1ccc([N+](=O)[O-])o1)N1CCN(c2nc3c(F)cc(F)cc3s2)CC1,5.96 µM (active)
21,COc1ccc(-c2nc3c(c(SCc4ccc(Br)cc4)n2)Cc2c(CO)cnc(C)c2O3)cc1,0.0668 µM (active)
